IL1B secr inh: qHTS for Inhibitors of Inflammasome Signaling: IL-1-beta AlphaLISA Primary Screen | THP-1 LPS/ATP IL-1B secretion, AlphaLISA, 16 h; active compounds read low | activity change, % at 57.5 µM | 360,000 compounds, 4.7% hits; in the data active = activity change below about -50%; inconclusive = mostly about -30% to -49%
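Secreted IL-1B measured by AlphaLISA bead assay after 16 h compound exposure of THP-1 cells; compounds (final up to 57.5 uM) added 1 h before LPS (250 ng/mL) and ATP (1.25 mM) stimulation; lower signal means less secretion.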
DT40 TDP1 no CPT: qHTS for Inhibitors of human tyrosyl-DNA phosphodiesterase 1 (TDP1): qHTS in cells in absence of CPT. DT40 Tdp1-/- hTDP1 cells, no CPT, ATP luminescence, 48 h. Potency, µM (series often up to 46.2 µM), for the others: at the highest dose activity change, negative = growth inhibition, most hits filed as inhibitors. 420,000 compounds, 15% hits. AID 686978, 2013; also: potency is read from the fitted curve at half-maximal effect; nearly all actives have a fitted effect of over 55% in size
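No-CPT arm: Tdp1-/-;hTDP1 DT40 cells (400/well) plus compounds, incubated ≥48 hr at 37 °C. Readout CellTiter-Glo luminescence.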
TDP1 cell CPT: qHTS for Inhibitors of human tyrosyl-DNA phosphodiesterase 1 (TDP1): qHTS in cells in presence of CPT. chicken DT40 Tdp1-/-;hTDP1 cells + 20 nM CPT, ATP luminescence, 48 h. 420,000 compounds, 12% hits. Potency, µM (doses to about 46.2 µM), inactives show at the highest dose activity change, negative = growth inhibition, actives largely listed as inhibitors; also: potency is read from the fitted curve at half-maximal effect; nearly all actives have a fitted effect of over 55% in size
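Chicken DT40 Tdp1-/- cells complemented with human TDP1, 400 cells/well, exposed to compounds plus 20 nM camptothecin for at least 48 h at 37 C; viability read as ATP content by CellTiter-Glo luminescence.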
HT1080 IDH1KD tx: qHTS for induction of synthetic lethality in tumor cells producing 2HG: qHTS for the HT-1080-IDH1KD cell line; 360,000 compounds, 2% hits; HT-1080 IDH1 knockdown viability, ATP luminescence, 48 h; AID 686971, 2013; Potency, µM (titrated, usually from 46.1 µM), inactives show top-dose activity, negative = toxicity, most hits filed as cytotoxic;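 also: potency is read from the fitted curve at half-maximal effect; 0% = DMSO wells and -100% = cell-free medium wells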
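Viability of IDH1-knockdown HT-1080 fibrosarcoma cells was assessed by CellTiter-Glo after 48 h at 37 °C with titrated compound; concentration-effect curves were classified by fit quality and response size.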
HT1080-NT tox: qHTS for induction of synthetic lethality in tumor cells producing 2HG: qHTS for the HT-1080-NT fibrosarcoma cell line | HT-1080-NT fibrosarcoma viability, CellTiter-Glo ATP luminescence, 48 h | Potency, µM (titrated, usually from 46.1 µM), for the others: top-dose activity, negative = less viability, most hits filed as cytotoxic | 360,000 compounds, 1.6% hits | AID 686970, 2013;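 also: NT is the 2HG producing partner of a matched IDH1 knockdown line; potency is read from the fitted curve at half-maximal effect; 0% = DMSO-treated cells and -100% = media-only wells without cells; nearly all actives have a fitted effect of over 55% in size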
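HT-1080-NT; 750 cells/well; 5% FBS RPMI; 48 h compound, 37 degrees C; CellTiter-Glo luminescence; curve fitting and curve-class assignment.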
Starred values were filed as active, the others as inactive; ? = inconclusive; · = no result shown; [ ] = another dose, or the depositor's remark. Most compounds without a hit are left out; they make up all but 19% or so of the library. Unless noted, calls follow the shape of the dose curve; as a rule, active = well fitted curve in the direction sought with a large enough effect; inconclusive = small, poorly fitted or top-dose-only effect, or another doubt; inactive = no such curve, though single readings can be large; an effect the other way counts as inactive or inconclusive. Unless noted, % is scaled to controls: 0 for no effect and ±100 for the full control effect.

SMILES	IL1B secr inh	DT40 TDP1 no CPT	TDP1 cell CPT	HT1080 IDH1KD tx	HT1080-NT tox
CCOC(=O)c1sc(NC(=O)c2ccc(Cl)s2)cc1C	?	0.6%	-16.4%	11.6%	13.2%
Cc1cc(C)cc(N2C(=O)CC(Cn3nc(C)cc3C)C2=O)c1 (configuration not stated)	3.1	-19.1%	?	10.3%	11.6%
COc1cccc(/C=N/Nc2ncnc(Cl)c2N)c1O	14.0	0.517µM*	0.82µM*	4.11µM*	8.2µM*
Cc1ccc(/C=C/C(=O)Nc2ccccc2C(N)=O)cc1	?	?	20.6µM*	-23.4%	-17.8%
COc1ccc(NC(=O)N(C)[C@H]2C[C@H]3c4[nH]c5ccccc5c4CCN3C(=O)[C@H]2[C@H](C)O)cc1	1.2	?	-24.9%	-4.2%	-3.7%
CCOC(=O)c1c(S(=O)(=O)N2CCCC(C(=O)Nc3ccccn3)C2)c(C)n(C)c1C (configuration not stated)	·	3.8%	-12.8%	·	·
CC1CCCCN1S(=O)(=O)Cc1ccccc1Cl (configuration not stated)	8.7	7.1%	17.5%	16.5%	17.5%
Cc1ccc(S(=O)(=O)N(CC(=O)Nc2cccnc2)c2cccc(Br)c2)cc1	-3.9	16.4µM*	?	?	?
O=C(NCCC1CCCCN1S(=O)(=O)c1cccs1)C(=O)Nc1ccccc1 (configuration not stated)	?	23.1µM*	16.4µM*	-15.9%	-4.4%
COc1cccc(-n2cnnc2SC(C)C(=O)NC2CCCC2)c1 (configuration not stated)	0.0	-13.3%	-0.5%	12.3%	18.8%
Cc1cncc(NCc2cccc(Cl)c2)n1	0.0	-25.3%	-18.7%	8.0%	-13.0%
COc1cc(Cl)ccc1OCc1cc(C(=O)N2CCCCC2c2cccnc2)no1 (configuration not stated)	-10.7	?	5.8µM*	4.7%	0.5%
O=[N+]([O-])c1ccc(N2CCN(C(=S)NC3CCCCC3)CC2)cc1	-78.4*	9.2µM*	16.4µM*	-21.2%	-12.2%
Cc1nn(Cc2ccc([N+](=O)[O-])cc2)c(=O)n1-c1ccccc1Cl	16.5	-16.3%	1.0%	-2.0%	4.3%
O=C(Cc1cccc2ccccc12)Nc1ccc(-c2cc3ccccc3oc2=O)cc1	30.0	?	?	-29.2%	-7.5%
CC(=O)N(c1ccccc1)C1CC(C)N(C(=O)c2ccccc2)c2ccccc21 (configuration not stated)	0.0	7.31µM*	8.2µM*	14.8%	-0.8%
O=C(CCN1C(=O)C2C3C=CC(C4CC34)C2C1=O)Nc1ccc(Cl)cc1O (configuration not stated)	4.5	?	-2.5%	-1.9%	-11.3%
CC(CCc1ccc(O)cc1)NCCc1ccc(O)c(O)c1 (configuration not stated)	?	15µM*	26.6µM*	?	?
COc1cc(N/C(N)=N/c2nc(C)cc(C)n2)c(OC)cc1Cl	?	18.4µM*	14.6µM*	-12.5%	-18.0%
O=C(NC(=S)Nc1cc([N+](=O)[O-])ccc1O)c1cccnc1	10.1	25.9µM*	20.6µM*	-10.4%	-10.9%
COc1cccc(OC)c1C(=O)N1CCN(Cc2c[nH]c3ccccc23)CC1	0.0	-28.5%	-28.1%	-2.4%	-1.8%
CCN(CC)CCOC(=O)c1cccnc1	·	-7.9%	1.6%	·	·
O=C(CCCn1c(=O)c2ccccc2n(Cc2ccccc2)c1=O)NCc1ccco1	-7.8	14.6µM*	11.6µM*	?	?
CCCCN(C(=O)CSCC(=O)Nc1ccc(OC)cc1)c1c(N)n(Cc2ccccc2)c(=O)[nH]c1=O	18.2	0.1%	-8.2%	10.6%	0.3%
NC(=S)N=Nc1c(O)n(CCCl)c2ccc(Br)cc12	-101.3*	23.1µM*	16.4µM*	-9.3%	-2.2%
Cc1ccc(-n2c(CCc3ccccc3)n[nH]c2=S)cc1C	19.6	?	?	-0.6%	8.6%
O=C(NC1CCCC1)c1ccc2c(c1)N(Cc1ccccc1Cl)C(=O)c1ccccc1S2	·	?	-24.4%	·	·
